Screening results as filed in PubChem BioAssay.
Rows were chosen to be rich in hits. Some 1.6% of all compounds tested hit in one or more screens of this group.
PERK inhibitor – human PERK inhibition, primary cell-based screen | CHO PERK-DD fusion, SEAP luminescence translation reporter | inhibition, % at 5.6 µM | hit rate 0.17% among 220,000 | Q9NZJ5 | AID 1416;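 active = inhibition above the mean inhibition of all tested compounds plus 3 SD, set separately per screening campaign, cut at about 2.9% in these data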;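 also: PERK kinase domain activated by AP20187 dimerizer at 100 nM; 0% = DMSO with dimerizer and 100% = rapamycin at 8.4 µM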
MLLE-PAM2 inh – blocks PAM2 peptide binding to the PABP1 MLLE domain; P11940; GST-MLLE / FITC-PAM2 fluorescence polarization; inhibition, % at 20 µM; hit rate 0.36% among 360,000; AID 588489; in the data active = inhibition above about 35%, passing the limit was not always enough;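 also: plate controls were DMSO wells with GST-MLLE for no effect and wells lacking GST-MLLE protein for full effect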
eIF4H FP inh – inhibitors of RNA binding by human eIF4H. eIF4H fluorescence polarization binding assay. hit rate 0.94% among 290,000. inhibition, % at 35 µM. Q15056;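 also: calls also rest on retests at 20 µM and on dose response follow-up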
PABP polyA inh – blocks human PABP binding to poly(A) RNA; fluorescence polarization; P11940; hit rate 1% among 290,000; calls only at 35 µM; AID 2014;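 also: calls also rest on retests at 20 µM and on dose response follow-up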
eIF4E 4G PPI – blocks eIF4E binding to eIF4G | hit rate 0.37% among 220,000 | AID 782 | TR-FRET eIF4E-eIF4GI(517-606) binding, 2 h | inhibition, % at 21.7 µM;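 active = inhibition above about 30%, limit read from the data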;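 also: 0% = full FRET control wells and 100% = background wells lacking eIF4GI fragment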
* = called active by the depositor; i = inactive; ? = inconclusive; nt = no result given; + = active, no number; ! = not active in a repeat. Unless noted, no rule for the calls is given here.

SMILES	PERK inhibitor	MLLE-PAM2 inh	eIF4H FP inh	PABP polyA inh	eIF4E 4G PPI
CCn1c(O)c(/C=C/C=C/C=Nc2ccccc2)sc1=S	2.3	-19.6	9.9	i	-5.1
CN(C)c1c(N)[nH]c2c(c1=O)c(=O)n(C)c(=O)n2C	0.0	-5.2	46.7	i	-5.9
COc1cc(/C=C2\C(=N)N3N=C(S(C)(=O)=O)SC3=NC2=O)ccc1OC(=O)c1cccs1	nt	-16.1	-2.5	i	nt
O=C(Nc1cccc([N+](=O)[O-])c1)c1cccc(C(=O)Nc2cccc([N+](=O)[O-])c2)c1	0.6	-1.1	8.9	i	35.2*
O=c1c2ccccc2nc(/C=C/c2cccnc2)n1Cc1ccccc1	-1.3	-7.0	-11.5	i	91.8*
CC(C)COC(=O)N(C)C[C@H]1OCc2cnnn2CCCC(=O)N([C@H](C)CO)C[C@@H]1C	nt	-9.6	nt	nt	nt
Cc1cc(/C=c2\sc3nc4ccccc4n3c2=O)c(C)n1-c1ccc(C(=O)O)cc1	-0.7	-43.6	64.2	+	7.2
Cc1ccc(-c2ccc(/C=N/NC(=S)Nc3ccccc3)o2)cc1[N+](=O)[O-]	0.9	38.5*	4.9	i	-11.6
COc1ccc(C(=O)Nc2ccc(NC(=O)c3ccccc3)cc2)cc1S(=O)(=O)N1CCOCC1	nt	-4.3	-0.3	i	nt
CC(Oc1ccc2c(-c3ccccc3)cc(=O)oc2c1)C(=O)NC(Cc1c[nH]c2ccc(O)cc12)C(=O)O (centres undefined)	nt	-9.2	85.8*	+	nt
C#CCSc1nc2sc3c(c2c(=O)n1C)CCC3	nt	-8.1	63.2*	+	nt
O=C(CCS(=O)(=O)c1cccs1)N1CCCC1	0.9	20.5	-10.2	i	50.2*
O=C(O)c1ccc(NC2=C(Cl)C(=O)c3ccccc3C2=O)cc1	-0.5	47.0*	-3.5	i	-2.5
CN(C)C(=O)c1ccc(Nc2ncnc3sc4c(c23)CCCCC4)cc1	nt	2.7	6.5	i	nt
Cc1ccc2c(c1C)NC(C(=O)O)C1CC=CC21 (centres undefined)	nt	-0.8	94.1*	+	60.8*!
COC/C=C/C1=CC2=CC(=O)C(C)(OC(=O)c3cnc4ccccc4n3)C(=O)C2=CN1Cc1ccccc1 (centres undefined)	nt	0.9	59.0*	i	3.5
COc1ccccc1CCNC(=O)c1cccc(S(=O)(=O)NCc2ccccc2)c1	nt	5.0	nt	nt	nt
COC(=O)C1=C(C)N(Cc2ccccc2)C(=NCCc2ccccn2)N[C@H]1c1cccc(F)c1	nt	-77.0	23.6*	+	nt
Nc1nc(-c2ccccc2)c(-c2ccccc2)n1N	nt	3.5	54.0	+	nt
Cn1cnc([N+](=O)[O-])c1S(=O)(=O)Oc1ccc(Cl)cc1	nt	40.7*	nt	nt	nt
CCCC(=O)c1c[nH]c(C(=O)N2CCOCC2)c1	0.1	8.1	1.1	i	3.0
CSCCC(NC(N)=O)C(=O)Nc1cccc(C#N)c1 (centres undefined)	0.4	-2.4	52.7*	i	2.5
Cc1ccc2c(c1)c1c3n2CCN=C3CCC1	0.0	-14.4	58.8*	+	1.3
C/C=C(\C)C(=O)N1CC2(CC(c3cccc(NC(=O)CC(c4ccccc4)c4ccccc4)c3)=NO2)C[C@H]1C(N)=O (some centres undefined)	nt	nt	-11.7	i	88.2*
COc1cc(Br)c(C2C(C#N)=C(N)Oc3n[nH]c(-c4cccnc4)c32)cc1OC (centres undefined)	0.2	4.7	-0.6	i	0.1
SMILES	PERK inhibitor	MLLE-PAM2 inh	eIF4H FP inh	PABP polyA inh	eIF4E 4G PPI
O=C(NC(=S)Nc1ccc(S(=O)(=O)Nc2nccs2)cc1)c1ccccc1F	1.4	27.3	2.9	i	-1.2
CCc1ccc(NC(=O)CNCc2ccc(OC)c(OC)c2)cc1	nt	-7.7	7.5	i	nt
Nc1ccc(Cn2ccc3c4c(N)nc(N)nc4ccc32)cc1	nt	8.5	nt	nt	nt
Oc1cc(O)c2c(c1)O[C@H](c1ccc(O)c(O)c1)[C@H](O)C2	nt	-5.5	14.2	i	nt
Cc1ccc(NC(=S)NCCN(C2CCCCC2)C2CCCC2)cc1	-1.2	-6.4	-1.0	i	-1.1
COc1ccccc1NC(=O)C(C)OC(=O)C1CCN(S(=O)(=O)c2ccc(C)c(C)c2)CC1 (centres undefined)	nt	10.4	nt	nt	nt
Cc1cc2cc(CNC(=O)c3ccc(S(=O)(=O)N(C)C)cc3)ccc2n1C	1.6	50.3*	?	i	-2.6
CC(=O)N1CCN(CC(=O)Nc2sccc2C#N)CC1	0.1	-4.0	10.9	i	3.0
N#Cc1ccsc1NC(=O)CN1CCN(c2ccc(O)cc2)CC1	0.8	-21.4	97.8*	i	13.8
N/C(Cc1cccc2ccccc12)=N\OC(=O)Cc1cccs1	0.9	-5.2	27.3	i	6.2
